# Assay results published in PubChem BioAssay (NCATS).
# Inconclusive results are not listed. A number with no mark means an inactive call. Active and inactive are the calls of the source. The call rests on the fitted dose curve; in most records, active means well fitted curve in the direction sought with a large enough effect; inconclusive means small, poorly fitted or top-dose-only effect, or another doubt; inactive means no such curve, though single readings can be large; an effect the other way counts as inactive or inconclusive.
# Experiments:
# [1] = target: Aldehyde dehydrogenase, mitochondrial (Homo sapiens) (UniProt P05091); assay: qHTS for Inhibitors of the Aldehyde Dehydrogenase Family (ALDH2) Primary screen (AID 2061308);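 further: plate controls were vehicle for no effect and reference inhibitor for full effect; nearly all actives have a fitted effect of over 55% in size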
# [2] = target: Retinaldehyde dehydrogenase 3 (Homo sapiens) (UniProt P47895); assay: qHTS for Inhibitors of the Aldehyde Dehydrogenase Family (ALDH1A3) Primary screen (AID 2061315);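 further: plate controls were DMSO vehicle for no effect and reference inhibitor for full effect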
# [3] = BET inhibitor-based combinations targeting novel dependencies in MECOM-rearranged (r) AML: SET-2 cell line (AID 2202231); settings: SET-2 AML cells viability, CellTiter-Glo luminescence, 48 h; viability: active compounds read low, concentration not given here; further: nearly all actives have a fitted effect of over 35% in size; further: potency means the concentration at half of the fitted maximal effect;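 on viability: plate controls were DMSO treated cells for no effect and wells without cells for full effect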
# Method in brief: (§1)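 Each compound was tested at eleven concentrations on cells seeded at 500/well. After two days' incubation, ATP-based luminescence reported viability; responses relative to DMSO and blank wells yielded AUC and cell-line-centred Z-AUC.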
# [4] = BET inhibitor-based combinations targeting novel dependencies in MECOM-rearranged (r) AML: MV-4-11 cell line (AID 2202233); further: potency means the concentration at half of the fitted maximal effect; nearly all actives have a fitted effect of over 45% in size
# Method in brief: (§2)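 First, 500 cells per well were seeded; next, drugs were pinned as 11-point doses; then plates sat 48 hr in the incubator; finally CellTiter-Glo was added and luminescence read, with AUC and Z-AUC computed.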
# [5] = BET inhibitor-based combinations targeting novel dependencies in MECOM-rearranged (r) AML: UCSD-AML1 cell line (AID 2202235); further: nearly all actives have a fitted effect of over 40% in size; further: potency means the concentration at half of the fitted maximal effect
# Method in brief: as §2
# [6] = BET inhibitor-based combinations targeting novel dependencies in MECOM-rearranged (r) AML: AML-191 cell line (AID 2202236; further: nearly all actives have a fitted effect of over 35% in size; further: potency means the concentration at half of the fitted maximal effect)
# Method in brief: as §1
# [7] = BET inhibitor-based combinations targeting novel dependencies in MECOM-rearranged (r) AML: AML-194 cell line (AID 2202237; further: nearly all actives have a fitted effect of over 40% in size; further: potency means the concentration at half of the fitted maximal effect)
# Method in brief: as §1
# [8] = BET inhibitor-based combinations targeting novel dependencies in MECOM-rearranged (r) AML: OCI-AML3 cell line (AID 2202232); settings: Potency: OCI-AML3 viability; further: nearly all actives have a fitted effect of over 35% in size; further: potency means the concentration at half of the fitted maximal effect
# Method in brief: as §1
# [9] = BET inhibitor-based combinations targeting novel dependencies in MECOM-rearranged (r) AML: HNT-34 cell line (AID 2202234); further: nearly all actives have a fitted effect of over 35% in size; further: potency means the concentration at half of the fitted maximal effect
# Method in brief: as §2
Compound,Potency [1],Potency [2],viability [3] [%],Potency [4],Potency [5],Potency [6],Potency [7],Potency [8],Potency [9],Potency [3]
O=C(Nc1cccnc1)c1cc(-c2ccnc(F)c2)ccc1OCc1ccccc1,inactive,inactive,121,3.72 µM (active),inactive,inactive,inactive,,,
COc1cc2c(cc1OC(C)C)[C@H](c1ccc(Cl)cc1)N(c1ccc(N(C)CC3CCC(N4CCN(C)C(=O)C4)CC3)cc1)C(=O)C2 (some centres undefined),inactive,inactive,,2.35 µM (active),4.68 µM (active),5.9 µM (active),10.5 µM (active),11.8 µM (active),,
O=C(C1CC1)N1CC[C@@H](Cn2c(-c3ccc(-c4ccc5occc5c4)cc3)nc3cnccc32)C1,inactive,inactive,,20.9 µM (active),,,,10.5 µM (active),26.3 µM (active),
Cc1ccc(NC(=O)c2ccc(CN3CC[C@H](N(C)C)C3)c(C(F)(F)F)c2)cc1Nc1nccc(-c2cncnc2)n1,inactive,inactive,,8.11 µM (active),,,14.4 µM (active),2.04 µM (active),0.0407 µM (active),
O=C(NCc1ccccc1)c1csc(Nc2ccncn2)n1,inactive,inactive,,9.34 µM (active),18.6 µM (active),18.6 µM (active),18.6 µM (active),10.5 µM (active),10.5 µM (active),
CCn1c(N)c(C(=O)NC)c(=O)c2ccc(C#CC(C)(O)COC)nc21 (centres undefined),inactive,inactive,91.1,5.25 µM (active),inactive,23.5 µM (active),inactive,,,
COc1cc2nc(-c3ccc(N4CCN(C)CC4)cc3)nc(NCCN3CCOCC3)c2cc1OC,inactive,inactive,,2.35 µM (active),4.68 µM (active),9.34 µM (active),13.2 µM (active),,10.5 µM (active),5.9 µM (active)
Cn1cc(-c2cnc3ccc4ccc(CS(=O)(=O)NCc5ccccn5)cc4c(=O)c3c2)cn1,inactive,inactive,,,inactive,23.5 µM (active),,inactive,23.5 µM (active),16.6 µM (active)
COc1cc(Nc2ncc(F)c(Nc3ccc4c(n3)N(COP(=O)(O)O)C(=O)C(C)(C)O4)n2)cc(OC)c1OC,inactive,inactive,,,2.63 µM (active),3.72 µM (active),,inactive,2.09 µM (active),13.2 µM (active)
O=C(O)C1=CO[C@@H](O[C@@H]2O[C@H](CO)[C@@H](O)[C@H](O)[C@H]2O)[C@@H]2C(CO)=CC[C@H]12,inactive,inactive,118,,inactive,inactive,inactive,,,
CCCCNc1ncc2c(-c3ccc(F)cc3)nn(CC3CCC(N)CC3)c2n1 (centres undefined),inactive,inactive,,0.129 µM (active),6.45 µM (active),5.74 µM (active),5.74 µM (active),9.1 µM (active),4.56 µM (active),
CN(C)Cc1ccc(-c2nc3cccc4c3n2CCNC4=O)cc1,inactive,inactive,,,,,23.5 µM (active),inactive,18.6 µM (active),
CC(C)c1c(-c2ccccc2)nc2c(C#N)c[nH]n2c1=O,inactive,inactive,118,,inactive,inactive,inactive,inactive,inactive,
COc1ncc(Nc2ncc([C@H](C)N3CCN(S(C)(=O)=O)CC3)cc2-c2nc(C)nc(N)n2)cc1F,inactive,inactive,,0.0417 µM (active),0.296 µM (active),,,0.0468 µM (active),,
COc1ccc(Cl)c(Nc2nc3ccccc3nc2NS(=O)(=O)c2cccc(NC(=O)C(C)(C)N)c2)c1,inactive,inactive,103,7.42 µM (active),,16.6 µM (active),20.9 µM (active),,23.5 µM (active),
CN1CC[C@@H](c2c(O)cc(O)c3c(=O)cc(-c4ccc(C(F)(F)F)cc4Cl)oc23)[C@@H]1CO,inactive,inactive,,20.9 µM (active),,,,,,
O=C1NC(=O)/C(=C/c2cccc(C(F)(F)F)c2)S1,inactive,inactive,,,,inactive,inactive,inactive,,
